Reference: PubChem BioAssay
The source made the active and inactive calls. Unless noted, how the calls were made is not given here.

Key:
[1] = test system: Wnt5a (protein binding on small-molecule microarray); assay: small molecules binding Wnt5a protein – biophysical, small-molecule microarray, 635/667 nm fluorescence, primary screen (AID 1142); settings: 635 nm fluorescence, higher = more signal;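 further: fluorescence read at 667 nm with signal to noise per printed feature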
[2] = ATP-based viability of Huh7 replicon cells – cell-based, CellTiter-Glo luminescence, basal, 48 h, cytotoxicity control for HCV replication inhibitor project, primary screen (AID 1143); settings: higher = more signal, called active from +8 up or from −8 down;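 further: Huh7 hepatoma cells carrying a hepatitis C replication reporter with no stimulus; test concentration not given here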
[3] = Pseudomonas biofilm growth suppression – PAO1 strain, BacTiter-Glo luminescence, LB-PBS, primary screen (AID 1144); settings: P. aeruginosa PAO1 biofilm, 12 h, higher = more signal
[4] = basal CRE-LacZ reporter activity in PC12 – cell-based, unstimulated, primary screen (AID 1145); settings: no forskolin, luminescence, 4.5 h, higher = more signal, called active from +8 up or from −8 down
[5] = forskolin-driven CRE-LacZ activity in PC12 – cell-based, CRE-LacZ reporter, forskolin-stimulated, primary screen (AID 1146); settings: luminescence, 4.5 h, higher = more signal, called active from +8 up or from −8 down;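 further: PC12 cells with 6xCRE LacZ reporter stimulated by forskolin 10 µM; beta-galactosidase reporter signal reflecting CREB driven transcription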
[6] = target: Streptavidin (Streptomyces avidinii) (UniProt P22629); assay: compounds binding control protein streptavidin – biophysical, small-molecule microarray, 635/667 nm fluorescence, artefact control for SMM compound annotation, primary screen (AID 1147); settings: higher = more signal;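 further: signal reflects streptavidin binding to arrayed compounds as a control protein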
Sequence of Streptavidin (Streptomyces avidinii) (P22629 whole entry, looked up): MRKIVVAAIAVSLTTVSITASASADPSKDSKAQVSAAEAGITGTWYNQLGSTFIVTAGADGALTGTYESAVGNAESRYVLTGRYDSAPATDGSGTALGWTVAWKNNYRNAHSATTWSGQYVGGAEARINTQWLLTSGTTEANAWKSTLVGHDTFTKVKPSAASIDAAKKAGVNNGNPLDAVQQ

[7] = probe aInhba binding on compound microarray – biochemical, small-molecule microarray, 635/667 nm fluorescence, primary screen (AID 1148); settings: higher = more signal;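 further: score merges 667nm spot fluorescence with signal-to-noise for antibody binding to printed compounds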
Torsin-1A (Homo sapiens) [8] = target: Torsin-1A (Homo sapiens) (UniProt O14656); assay: TOR1A wild-type binding on microarray – cell lysate, small-molecule microarray, lysate, 635/667 nm, primary screen (AID 1149); settings: COS7 hTOR1A-WT lysate, 635 nm fluorescence, higher = more signal
Sequence of Torsin-1A (Homo sapiens) (O14656 whole entry, looked up): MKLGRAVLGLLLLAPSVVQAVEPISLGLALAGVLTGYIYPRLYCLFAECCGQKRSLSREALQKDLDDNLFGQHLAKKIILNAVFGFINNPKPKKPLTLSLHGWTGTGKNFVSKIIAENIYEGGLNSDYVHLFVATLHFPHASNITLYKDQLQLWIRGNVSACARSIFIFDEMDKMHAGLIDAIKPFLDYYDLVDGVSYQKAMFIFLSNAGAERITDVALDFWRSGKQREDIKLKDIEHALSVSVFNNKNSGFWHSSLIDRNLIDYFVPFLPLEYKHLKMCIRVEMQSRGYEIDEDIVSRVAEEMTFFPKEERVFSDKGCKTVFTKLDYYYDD

Torsin-1A (Homo sapiens) [9] = target: Torsin-1A (Homo sapiens) (UniProt O14656); assay: torsin A mutant lysate binding on microarrays – cell lysate, small-molecule microarray, COS7 lysate, 635/667 nm fluorescence, primary screen (AID 1150); settings: COS7 hTOR1A mutant lysate, 635 nm fluorescence, higher = more signal;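 further: score pools 667 nm emission and signal to noise measuring lysate protein binding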
[10] = test system: Sonic hedgehog protein (Shh); assay: Sonic hedgehog microarray binding compounds – biochemical, small-molecule microarray, 635/667 nm fluorescence, primary screen (AID 1151); settings: 635 nm fluorescence, higher = more signal;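 further: Shh protein binding to compounds spotted on small-molecule microarray slides; score combines spot fluorescence intensity with signal-to-noise across triplicate slides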
[11] = optical density shifts of acrAB sulA E. coli – strain DRC41, OD650, 48 h, E. coli filamentation inducer project, primary screen (AID 1152); settings: higher = more signal, called active from +8 up or from −8 down;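 further: E. coli MC1000 strain DRC41 lacking acrAB efflux pump and sulA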
[12] = probe aLefty1 binding on compound microarray – biochemical, small-molecule microarray, 635/667 nm fluorescence, primary screen (AID 1153); settings: higher = more signal;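 further: score merges spot fluorescence with signal-to-noise ratio from the scanned slide images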
[13] = plasmodial surface anion channel blockers, osmotic lysis – cell-based, P. falciparum Indochina, OD700, 1 h, primary screen (AID 1154); settings: P. falciparum Indochina infected RBC osmotic lysis, higher = more signal, called active from +8 up or from −8 down
[14] = plasmodial surface anion channel blockers, osmotic lysis – cell-based, P. falciparum Indochina, OD700, 2 h, primary screen (AID 1155);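 further: lysis reports solute entry through the parasite surface anion channel PSAC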; settings: P. falciparum Indochina infected erythrocytes, higher = more signal, called active from +8 up or from −8 down
[15] = changes in parasitized red cell lysis, either direction – P. falciparum Indochina, OD700, 3 h, PSAC antagonist project, primary screen (AID 1156); settings: P. falciparum-infected erythrocytes, osmotic lysis, higher = more signal, called active from +8 up or from −8 down
[16] = plasmodial surface anion channel blockers, osmotic lysis – cell-based, P. falciparum Indochina, OD700, 18 h, primary screen (AID 1157); settings: P. falciparum Indochina infected erythrocytes, osmotic lysis OD700, 18 h; higher = more signal, called active from +8 up or from −8 down
[17] = S6 kinase pathway phospho-S6 level changes – cell-based, A549, cytoblot, luminescence, serum-stimulated, primary screen (AID 1158); settings: 5 h, higher = more signal;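 further: serum-stimulated A549 lung adenocarcinoma cells; signal is phosphorylated S6 detected by cytoblot immunostaining with HRP secondary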
[18] = target: NADPH oxidase 2 (Homo sapiens) (UniProt P04839); assay: compounds shifting NOX2 Amplex Red fluorescence – cell-based, HEK293-NOX2, PMA-stimulated, NOX inhibitor project, primary screen (AID 1159); settings: 45 min, higher = more signal, called active from +8 up or from −8 down; further: test concentration not given here
Sequence of NADPH oxidase 2 (Homo sapiens) (P04839 whole entry, looked up): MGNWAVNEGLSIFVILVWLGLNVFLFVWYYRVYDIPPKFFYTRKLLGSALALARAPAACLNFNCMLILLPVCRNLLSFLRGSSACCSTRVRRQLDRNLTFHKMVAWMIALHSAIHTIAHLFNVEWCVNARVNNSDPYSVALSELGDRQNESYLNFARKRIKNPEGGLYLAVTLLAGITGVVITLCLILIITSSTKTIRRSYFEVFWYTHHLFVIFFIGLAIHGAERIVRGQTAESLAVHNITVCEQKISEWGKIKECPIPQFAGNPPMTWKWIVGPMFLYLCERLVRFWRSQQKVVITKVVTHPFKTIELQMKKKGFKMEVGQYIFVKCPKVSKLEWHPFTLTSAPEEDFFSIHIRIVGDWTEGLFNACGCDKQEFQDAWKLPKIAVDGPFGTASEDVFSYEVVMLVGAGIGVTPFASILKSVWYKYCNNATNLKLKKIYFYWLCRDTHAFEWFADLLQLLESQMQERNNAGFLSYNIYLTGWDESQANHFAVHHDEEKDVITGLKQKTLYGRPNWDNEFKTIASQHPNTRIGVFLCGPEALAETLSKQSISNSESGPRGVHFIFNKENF

[19] = target: NADPH oxidase 4 (Homo sapiens) (UniProt Q9NPH5); assay: compounds shifting NOX4 Amplex Red fluorescence – cell-based, HEK293-NOX4, tetracycline-induced, NOX inhibitor project, primary screen (AID 1160); settings: HEK293-NOX4, Amplex Red H2O2 fluorescence, 45 min; higher = more signal, called active from +8 up or from −8 down
Sequence of NADPH oxidase 4 (Homo sapiens) (Q9NPH5 whole entry, looked up): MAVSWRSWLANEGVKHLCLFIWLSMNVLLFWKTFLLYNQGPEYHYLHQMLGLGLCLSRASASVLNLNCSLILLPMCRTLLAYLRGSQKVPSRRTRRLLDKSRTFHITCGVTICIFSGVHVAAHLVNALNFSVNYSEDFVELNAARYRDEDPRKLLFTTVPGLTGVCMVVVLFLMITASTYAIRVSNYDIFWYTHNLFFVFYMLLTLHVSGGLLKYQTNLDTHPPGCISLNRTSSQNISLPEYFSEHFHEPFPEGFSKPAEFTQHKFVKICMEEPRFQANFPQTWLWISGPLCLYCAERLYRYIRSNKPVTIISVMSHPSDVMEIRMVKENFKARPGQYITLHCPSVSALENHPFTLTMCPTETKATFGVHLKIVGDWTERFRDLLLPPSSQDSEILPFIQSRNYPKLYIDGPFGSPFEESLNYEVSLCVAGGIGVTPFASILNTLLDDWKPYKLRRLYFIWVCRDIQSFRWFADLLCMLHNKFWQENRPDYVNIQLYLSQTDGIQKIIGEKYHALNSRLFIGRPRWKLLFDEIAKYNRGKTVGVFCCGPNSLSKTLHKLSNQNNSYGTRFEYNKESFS

[20] = target: NADPH oxidase 5 (Homo sapiens) (UniProt Q96PH1); assay: compounds shifting NOX5 Amplex Red fluorescence – cell-based, HEK293-NOX5, NOX inhibitor project, primary screen (AID 1161); settings: HEK293-NOX5, ionomycin, 45 min, higher = more signal
Sequence of NADPH oxidase 5 (Homo sapiens) (Q96PH1 whole entry, looked up): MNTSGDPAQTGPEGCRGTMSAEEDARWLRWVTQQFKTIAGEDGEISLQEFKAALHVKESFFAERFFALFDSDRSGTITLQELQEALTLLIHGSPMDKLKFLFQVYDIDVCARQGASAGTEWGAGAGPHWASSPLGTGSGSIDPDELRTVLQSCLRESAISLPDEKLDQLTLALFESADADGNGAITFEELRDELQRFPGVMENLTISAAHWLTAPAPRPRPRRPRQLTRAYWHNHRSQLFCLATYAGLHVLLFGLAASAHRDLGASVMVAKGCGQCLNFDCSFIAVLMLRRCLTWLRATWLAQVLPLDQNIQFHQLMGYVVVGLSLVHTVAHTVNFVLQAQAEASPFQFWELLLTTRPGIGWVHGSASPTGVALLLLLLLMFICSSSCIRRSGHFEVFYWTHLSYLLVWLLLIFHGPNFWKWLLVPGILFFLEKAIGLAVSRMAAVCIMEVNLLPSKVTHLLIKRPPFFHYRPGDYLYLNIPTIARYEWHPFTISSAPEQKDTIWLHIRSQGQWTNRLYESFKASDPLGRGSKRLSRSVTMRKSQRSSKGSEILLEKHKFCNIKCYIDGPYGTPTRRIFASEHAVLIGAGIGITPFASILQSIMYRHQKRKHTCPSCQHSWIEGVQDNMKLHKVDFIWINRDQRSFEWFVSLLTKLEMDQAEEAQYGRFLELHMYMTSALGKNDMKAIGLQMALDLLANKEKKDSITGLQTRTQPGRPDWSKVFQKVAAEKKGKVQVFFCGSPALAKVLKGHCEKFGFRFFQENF

SMILES	composite z-score [1]	z-score [2]	z-score [3]	z-score [4]	z-score [5]	composite z-score [6]	composite z-score [7]	composite z-score (Torsin-1A (Homo sapiens) [8])	composite z-score (Torsin-1A (Homo sapiens) [9])	composite z-score [10]	z-score [11]	composite z-score [12]	z-score [13]	z-score [14]	z-score [15]	z-score [16]	z-score [17]	z-score [18]	z-score [19]	z-score [20]
CCN1C(=O)[C@H]2[C@H]3[C@H](O)[C@H](O)CC(=NO[C@@H]4O[C@H](COC(C)=O)[C@@H](OC(C)=O)[C@H](OC(C)=O)[C@H]4OC(C)=O)[C@@H]3CC[C@H]2C1=O	0.352	0.772 (inactive)	1.22 (inactive)	-0.882 (inactive)	0.171 (inactive)	0.0251	-0.0221	0.331	0.0248	1.03	0.59 (inactive)	0.227	0.202 (inactive)	0.195 (inactive)	-0.519 (inactive)	0.319 (inactive)	-0.639	0.357 (inactive)	0.722 (inactive)	-0.0344
COC(=O)CC=C[C@@H](C)[C@@H](C=NOC[C@@H](O)COCc1ccco1)NS(=O)(=O)c1ccc(C)cc1	0.102	0.0032 (inactive)	0.91 (inactive)	-0.715 (inactive)	-0.0491 (inactive)	-0.601	-0.209	1.11	1.24	1.89	0.132 (inactive)	-0.186	1.25 (inactive)	0.418 (inactive)	0.0934 (inactive)	0.391 (inactive)	-0.689	0.017 (inactive)	-0.202 (inactive)	-0.106
COC(=O)[C@H](C)NC(=O)CCC1CC(OC(=O)NCCc2ccc(F)cc2)CC2(CCCC(COC(=O)NCc3ccccc3)O2)O1 (stereo not given in full)	0.101	-0.455 (inactive)	-0.035 (inactive)	0.199 (inactive)	0.833 (inactive)	0.848	-0.0209	0.257	0.477	1.25	-1.03 (inactive)	0.0367	-0.622 (inactive)	-0.694 (inactive)	-0.384 (inactive)	-0.268 (inactive)	0.788	0.0624 (inactive)	-0.0206 (inactive)	0.519
CCOC(=O)[C@H](Cc1ccccc1)NC(=O)CCC1CC(OC(=O)NCCc2ccc(F)cc2)CC2(CCCC(COC(=O)NCc3cccc(C(F)(F)F)c3)O2)O1 (stereo not given in full)	0.011	-2.08 (inactive)	0.885 (inactive)	-0.162 (inactive)	-0.605 (inactive)	0.899	-0.101	0.386	0.376	1.48	0.048 (inactive)	0.0834	-1.14 (inactive)	0.277 (inactive)	-0.017 (inactive)	0.344 (inactive)	-0.354	0.575 (inactive)	0.488 (inactive)	0.837
O=C(NN=C1C[C@@H](O)[C@@H](O)[C@@H]2[C@@H]3C(=O)N(Cc4ccc5c(c4)OCO5)C(=O)[C@@H]3CC[C@@H]12)OCc1ccccc1	-0.0565	-3.46 (inactive)	0.156 (inactive)	1.06 (inactive)	0.0698 (inactive)	0.485	-0.183	0.234	-0.0136	-0.806	-0.989 (inactive)	0.184	6.62 (inactive)	-0.207 (inactive)	0.465 (inactive)	-1.85 (inactive)	-0.0564	-1.78 (inactive)	-1.08 (inactive)	-1.39
C#CCCCON=C1C[C@@H](O)[C@@H](O)[C@@H]2[C@@H]3C(=O)N([C@@H](C)c4ccccc4)C(=O)[C@@H]3CC[C@@H]12	0.025	0.341 (inactive)	-0.0365 (inactive)	0.0676 (inactive)	0.227 (inactive)	0.214	-0.239	-0.281	-0.434	0.0938	0.0467 (inactive)	0.0824	0.433 (inactive)	0.186 (inactive)	-0.195 (inactive)	-0.139 (inactive)	-0.507	0.362 (inactive)	0.574 (inactive)	-0.132
C=CC[C@@H]1C=C[C@H](ON=C2C[C@@H](O)[C@@H](O)[C@@H]3[C@@H]4C(=O)N(CC)C(=O)[C@@H]4CC[C@@H]23)[C@@H](CO)O1	-0.123	-2.05 (inactive)	-1.39 (inactive)	2.83 (inactive)	-0.247 (inactive)	-0.816	-0.104	0.862	0.337	0.652	-0.887 (inactive)	-0.208	-0.146 (inactive)	-1.65 (inactive)	1.55 (inactive)	-1.74 (inactive)	0.525	-0.284 (inactive)	-0.621 (inactive)	-2.07
CC(=O)OC[C@H]1O[C@H](C#CCCc2ccccc2)C=C[C@@H]1OC(C)=O	-0.0248	-1.42 (inactive)	1.34 (inactive)	-0.339 (inactive)	0.859 (inactive)	-0.0683	-0.0719	0.27	0.553	1.52	-0.2 (inactive)	0.233	1.43 (inactive)	0.317 (inactive)	0.182 (inactive)	0.148 (inactive)	-0.427	-1.58 (inactive)	1.39 (inactive)	1.07
